Results filed as inconclusive are left out. Activity calls are given as the source filed them. Unless noted, calls come from the whole dose curve; as a rule, active = well fitted curve in the direction sought with a large enough effect in the repeat runs; inconclusive = weak or mixed curves; inactive = no such curve, though single readings can be large; an effect the other way counts as inactive or inconclusive.
How the values were obtained:
[1] = qHTS assay for small molecule agonists of the p53 signaling pathway (AID 651631; calls by dose curve; note: nearly all actives have a fitted effect of over 15% in size; note: potency is the fitted concentration of half-maximal effect)
In short: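 HCT-116 cells carrying a beta-lactamase reporter under p53 response elements were dosed with compound for 16 h at 37 °C. LiveBLAzer B/G FRET substrate was then added for 2 h at room temperature, and fluorescence intensity was read to detect pathway agonism.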

[2] = qHTS assay for small molecules that induce genotoxicity in human embryonic kidney cells expressing luciferase-tagged ATAD5 (AID 651632); note: nearly all actives have a fitted effect of over 15% in size; note: potency is the fitted concentration of half-maximal effect
In short: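 Test compounds were delivered by pin tool onto HEK293T reporter cells (2,000/well) expressing ATAD5 fused to luciferase. After 16 hr at 37C, 5% CO2, Amplite was added for 30 min at room temperature and luminescence was measured.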

[3] = qHTS assay for small molecule agonists of the p53 signaling pathway - cell viability (AID 651633; calls by dose curve;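 note: p53RE-bla HCT reporter cells with a stable beta-lactamase p53 reporter; series mostly up to about 83 µM; nearly all actives have a fitted effect of over 30% in size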)
In short: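 p53RE-bla cells were treated with compound for 16 hours at 37 C. Cytotoxicity was then measured as CellTiter-Glo luminescence after 30 min at room temperature.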

[4] = qHTS assay for small molecules that induce genotoxicity in human embryonic kidney cells expressing luciferase-tagged ATAD5 - cell viability (AID 651634; calls by dose curve; note: nearly all actives have a fitted effect of over 25% in size; note: potency is the fitted concentration of half-maximal effect)
In short: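 Quantitative high-throughput format. HEK293T cells expressing ATAD5 fused to luciferase were plated at 2,000 cells/well and treated 15.5 hr with compound versus DMSO. Viability was determined by fluorescent live-cell protease substrate, 30 min at 37C.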

[5] = qHTS assay for small molecule disruptors of the mitochondrial membrane potential - cell viability (AID 720634; calls by dose curve;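 note: human HepG2 liver cancer cells; series mostly up to about 83 µM; nearly all actives have a fitted effect of over 20% in size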)
In short: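 Same-well counter-screen: following the MMP dye addition, CellTiter-Glo was added to 1 hr compound-treated HepG2 cells and luminescence read after 30 min at room temperature.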

[6] = qHTS assay for small molecule disruptors of the mitochondrial membrane potential (AID 720635); note: potency is the fitted concentration of half-maximal effect
In short: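 HepG2 cells exposed to compound 1 hr at 37C, then Mito-MPS dye 30 min. Ratio read of aggregate (540/590 nm) versus monomer (490/535 nm) fluorescence.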

[7] = qHTS assay to test for compound auto fluorescence at 590 nm (red) in HepG2 cells (AID 720674)
In short: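 Fluorescence at 590 nm emission following 540 nm excitation was recorded from HepG2 wells one hour after compound transfer, with DMSO-only wells as vehicle and Rose Bengal sodium equivalency as the scale.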

[8] = qHTS assay to test for compound auto fluorescence at 460 nm (blue) in HEK293 cells (AID 720678)
In short: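 Blue read-out at excitation 405 nm and emission 460 nm follows overnight compound exposure of HEK293 cells at 37C in 5% CO2. Activity is given as auto fluorescence equivalency to triamterene.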

[9] = qHTS assay to test for compound auto fluorescence at 590 nm (red) in HEK293 cells (AID 720679)
In short: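 Red channel, Ex/Em 540/590nm; signal expressed as equivalency to Rose Bengal sodium. HEK293, 2,000 cells/well, 10% dialyzed FBS; 23 nL compound pinned after 4-5 hr attachment; overnight 37C/5% CO2 before reading.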

[10] = qHTS assay to test for compound auto fluorescence at 535 nm (green) in HEK293 cells (AID 720680)
[11] = qHTS assay to test for compound auto fluorescence at 460 nm (blue) in HEK293 cell free culture (AID 720681)
In short: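 Compounds were added to cell-free DMEM with 10% FBS and fluorescence read directly. The blue channel used 405 nm excitation and 460 nm emission, with triamterene as the reference fluorophore.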

[12] = qHTS assay to test for compound auto fluorescence at 535 nm (green) in HEK293 cell free culture (AID 720682)
In short: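 Green-label autofluorescence (485 nm excitation, 535 nm emission) measured on compound added to cell-free culture medium (DMEM, 10% FBS). Output is expressed relative to fluorescein.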

[13] = qHTS assay to test for compound auto fluorescence at 590 nm (red) in HEK293 cell free culture (AID 720683)
In short: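 Cell-free wells of DMEM with 10% FBS received compound, and intrinsic fluorescence was read at excitation/emission 540/590 nm. Values expressed as equivalence to Rose Bengal sodium.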

[14] = qHTS assay to test for compound auto fluorescence at 590 nm (red) in HepG2 cell free culture (AID 720684)
In short: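 Rose Bengal sodium served as the reference for red signal. Test compounds were dispensed into serum-containing MEM (10% FBS) without cells, and plates were read at 540/590 nm.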

[15] = qHTS assay to test for compound auto fluorescence at 535 nm (green) in HepG2 cell free culture (AID 720686)
[16] = qHTS assay to test for compound auto fluorescence at 460 nm (blue) in HepG2 cells (AID 720687)
In short: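 HepG2 cells in MEM with 10% FBS, attached overnight at 37 C, were exposed to compound or DMSO for 1 hr at 37 C, 5% CO2. Blue fluorescence was read at 405/460 nm, with triamterene as reference fluorophore.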

[17] = qHTS assay to test for compound auto fluorescence at 535 nm (green) in HepG2 cells (AID 720675)
[18] = molecular target: Glucocorticoid receptor (Homo sapiens) (UniProt P04150); test: qHTS assay to identify small molecule agonists of the glucocorticoid receptor (GR) signaling pathway (AID 720691; active = well fitted activation curve with a large enough effect in the signal ratio in the repeat runs, not every such curve was filed as active; the % refers to the signal ratio)
In short: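 A HeLa cervical cancer line expressing GR and a glucocorticoid response element-driven beta-lactamase gene is treated with compounds for 18 h; LiveBLAzer B/G FRET substrate is then applied and fluorescence read.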

[19] = molecular target: Glucocorticoid receptor (Homo sapiens) (UniProt P04150); test: qHTS assay to identify small molecule antagonists of the glucocorticoid receptor (GR) signaling pathway (AID 720692; active = well fitted inhibition curve with a large enough effect in the signal ratio in the repeat runs, not every such curve was filed as active; the % refers to the signal ratio)
In short: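 GRE-bla HeLa line, dex-stimulated (5 nM final). Compound exposure 18 h, 37 C. Beta-lactamase FRET read after 2 h RT substrate.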

[20] = qHTS assay to test for compound auto fluorescence at 460 nm (blue) in HepG2 cell free culture (AID 720685)
In short: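 Cell-free plates of MEM plus 10% FBS received 23 nL compound or DMSO vehicle; blue-channel (405/460 nm) intensity scored against triamterene as reference fluorophore.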
% is set by controls: 0 for no effect and ±100 for the full control effect.

Glucocorticoid receptor (Homo sapiens), sequence (P04150 whole entry, looked up): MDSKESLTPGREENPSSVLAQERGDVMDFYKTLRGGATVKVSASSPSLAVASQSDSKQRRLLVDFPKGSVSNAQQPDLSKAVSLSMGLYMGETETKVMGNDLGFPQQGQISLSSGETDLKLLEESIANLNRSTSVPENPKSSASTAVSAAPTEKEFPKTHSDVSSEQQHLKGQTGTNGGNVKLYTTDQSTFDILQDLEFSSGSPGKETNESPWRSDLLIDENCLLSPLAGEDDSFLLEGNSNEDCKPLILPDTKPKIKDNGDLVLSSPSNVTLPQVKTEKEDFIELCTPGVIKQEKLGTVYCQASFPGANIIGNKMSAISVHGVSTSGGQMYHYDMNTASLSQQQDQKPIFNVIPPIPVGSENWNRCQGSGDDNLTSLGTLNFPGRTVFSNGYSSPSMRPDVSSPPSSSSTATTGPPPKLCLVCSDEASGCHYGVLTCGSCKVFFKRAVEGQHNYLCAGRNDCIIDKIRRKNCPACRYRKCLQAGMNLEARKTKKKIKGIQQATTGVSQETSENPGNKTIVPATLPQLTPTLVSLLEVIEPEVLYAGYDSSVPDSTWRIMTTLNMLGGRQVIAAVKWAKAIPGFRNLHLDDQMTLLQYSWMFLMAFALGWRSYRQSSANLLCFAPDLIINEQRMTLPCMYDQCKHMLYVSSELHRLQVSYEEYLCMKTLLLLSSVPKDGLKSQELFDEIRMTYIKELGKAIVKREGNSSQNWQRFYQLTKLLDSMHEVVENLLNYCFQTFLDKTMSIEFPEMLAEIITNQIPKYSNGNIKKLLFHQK

CCCCCCC(O)CCCCCCCCCCC(=O)OC (stereo not drawn)
inactive: Potency [1] | Potency [2] | Potency [3] | Potency [4] | outcome [5] | Potency [6] | outcome [7] | Potency [8] | outcome [9] | outcome [10] | Potency [11] | outcome [12] | outcome [13] | outcome [14] | outcome [15] | Potency [16]

COc1ccc(C2C(=O)c3ccccc3C2=O)cc1
inactive: Potency [1] | Potency [2] | Potency [3] | Potency [4] | outcome [5] | Potency [6] | outcome [7] | outcome [17] | Potency [8] | outcome [9] | outcome [10] | Potency [11] | outcome [12] | outcome [13] | outcome [14] | outcome [15] | Potency [18] | Potency [19]

C1CCCCC1
inactive: Potency [1] | Potency [2] | Potency [3] | Potency [4] | outcome [5] | Potency [6] | outcome [7] | outcome [17] | Potency [8] | outcome [9] | outcome [10] | Potency [11] | outcome [12] | outcome [13] | outcome [14] | Potency [20] | Potency [16] | Potency [19]

O=C1c2ccccc2C(=O)c2c(O)ccc(O)c21
inactive: Potency [1] | Potency [2] | Potency [3] | outcome [5] | outcome [17] | Potency [8] | outcome [9] | outcome [10] | Potency [11] | outcome [12] | outcome [13] | outcome [14] | Potency [20] | outcome [15] | Potency [16] | Potency [18]
active: Potency [4] 54.5 µM | Potency [6] 3.06 µM

CC(C)(C)S
inactive: Potency [1] | Potency [2] | Potency [3] | Potency [4] | outcome [5] | Potency [6] | outcome [7] | outcome [17] | Potency [8] | outcome [9] | outcome [10] | Potency [11] | outcome [12] | outcome [13] | outcome [14] | Potency [20] | outcome [15] | Potency [16] | Potency [18]

CC(C)(O)c1coc(S(=O)(=O)NC(=O)Nc2c3c(cc4c2CCC4)CCC3)c1
inactive: Potency [1] | Potency [2] | Potency [3] | Potency [4] | outcome [5] | Potency [6] | outcome [17] | Potency [8] | outcome [9] | Potency [11] | outcome [12] | outcome [13] | outcome [14] | Potency [20] | Potency [16] | Potency [18] | Potency [19]

Cc1ccc(NC(=O)N(C)C)cc1NC(=O)N(C)C
inactive: Potency [1] | Potency [2] | Potency [3] | Potency [4] | outcome [5] | Potency [6] | outcome [7] | outcome [17] | outcome [9] | outcome [10] | Potency [11] | outcome [12] | outcome [13] | outcome [14] | Potency [20] | outcome [15] | Potency [16] | Potency [18] | Potency [19]

CC(C)(C(=O)c1cccnc1)c1cccnc1
inactive: Potency [1] | Potency [2] | Potency [3] | Potency [4] | outcome [5] | Potency [6] | fluorescence, relative to Rose Bengal [7] -0.433% [at 18.6 µM] | fluorescence, % of fluorescein control [17] -0.0177% [at 18.6 µM] | fluorescence, % of triamterene [8] -0.0025% [at 18.6 µM] | fluorescence, % of fluorescent control [9] -0.175% [at 18.6 µM] | fluorescence, % of fluorescent control [11] -0.108% [at 18.6 µM] | activity change [12] 0.0185% [at 18.6 µM] | fluorescence, % of fluorescent control [13] 0.0451% [at 18.6 µM] | fluorescence, % of Rose Bengal [14] 0.0034% [at 18.6 µM] | fluorescence, % of fluorescein control [15] 0.0796% [at 18.6 µM] | fluorescence, % of fluorescent control [16] -0.0372% [at 18.6 µM] | Potency [18] | Potency [19]

COc1cc(NS(=O)(=O)c2ccc(N)cc2)nc(C)n1
inactive: Potency [1] | Potency [2] | Potency [3] | Potency [4] | outcome [5] | Potency [6] | outcome [7] | outcome [17] | Potency [8] | outcome [10] | Potency [11] | outcome [12] | outcome [13] | outcome [14] | Potency [20] | outcome [15] | Potency [16] | Potency [19]

CC(C)N=C=NC(C)C
inactive: Potency [1] | Potency [2] | Potency [3] | Potency [4] | outcome [5] | Potency [6] | outcome [17] | Potency [8] | outcome [9] | outcome [10] | Potency [11] | outcome [12] | outcome [13] | outcome [14] | Potency [20] | outcome [15] | Potency [16] | Potency [18] | Potency [19]

CC1CCc2nccnc21 (stereo not drawn)
inactive: Potency [1] | Potency [2] | Potency [3] | Potency [4] | outcome [5] | Potency [6] | outcome [7] | outcome [17] | Potency [8] | outcome [9] | outcome [10] | Potency [11] | outcome [12] | outcome [13] | outcome [14] | Potency [20] | outcome [15]

CC(C)c1ccc(C#N)cc1
inactive: Potency [1] | Potency [2] | Potency [3] | Potency [4] | outcome [5] | Potency [6] | outcome [7] | outcome [9] | outcome [10] | Potency [11] | outcome [12] | outcome [13] | outcome [14] | Potency [20] | Potency [16] | Potency [19]

O=C(NS(=O)(=O)/C=C/c1ccccc1)c1ccc(F)cc1Cl
inactive: Potency [3] | Potency [4] | outcome [5] | outcome [7] | outcome [17] | Potency [8] | outcome [9] | outcome [10] | Potency [11] | outcome [12] | outcome [13] | outcome [14] | Potency [20] | outcome [15] | Potency [16]
active: Potency [1] 21.7 µM | Potency [2] 15.4 µM | Potency [6] 68.6 µM

CC1CCCC(=O)C1=O (stereo not drawn)
inactive: Potency [1] | Potency [2] | Potency [3] | Potency [4] | outcome [5] | Potency [6] | outcome [7] | outcome [17] | Potency [8] | outcome [9] | outcome [10] | Potency [11] | outcome [12] | outcome [13] | outcome [14] | Potency [20] | Potency [16] | Potency [18] | Potency [19]

CCCCCCOC(=O)CCCCC
inactive: Potency [1] | Potency [2] | Potency [3] | Potency [4] | outcome [5] | Potency [6] | outcome [7] | outcome [17] | outcome [9] | outcome [10] | Potency [11] | outcome [12] | outcome [13] | outcome [14] | Potency [20] | outcome [15] | Potency [16] | Potency [19]

Source: PubChem BioAssay (Tox21)
